# Values joined by “and” are separate entries in the source; they are usually repeats but may differ in a detail not shown here. Equal entries are not always repeated. Inconclusive results are not listed. Active and inactive are the calls of the source. Calls come from the whole dose curve; as a rule, active = well fitted cell-killing curve with a large enough effect in the repeat runs; inconclusive = weak or mixed curves, or effect the other way; inactive = flat fitted curve, though single readings scatter.
# Experiment: qHTS assay to identify small molecule agonists of the constitutive androstane receptor (CAR) signaling pathway - cell viability counter screen (AID 1224836); note: nearly all actives have a fitted effect of over 45% in size
# Conditions: HepG2-CYP2B6-hCAR viability, CellTiter-Fluor, 23 h, PK11195 added to every well; series mostly up to 92.4 µM; viability change, negative = cytotoxic: at the top concentration
# Text: U.S. Tox21 Program National Center for Advancing Translational Sciences [NCATS] NIH Chemical Genomics Center [NCGC] U.S. Environmental Protection Agency [EPA] National Institutes of Environmental Health Sciences [NIEHS] National Toxicology Program [NTP] U.S. Food and Drug Administration [FDA] Tox21 Assay Overview: The constitutive androstane receptor (CAR) is a nuclear receptor which regulates multiple drug metabolizing enzymes (DMEs) and transporters. Activating CAR will generally increase the transcription and subsequent translation of CYP2B6 and CYP3A4. These two DMEs represent about 50% of the drug metabolizing potential in the body. […] Recently, there have also been studies performed indicating CARs role in energy metabolism and cancer therapy. Therefore, inducing CARs activity could have a potential effect on diabetes and cancer. Identifying environmental toxins and compounds which modulate CAR, through the use of the Tox21 10K compound collection, will be an important step in determining the toxicity and potential therapeutic effects these factors will have on the human body. To differentiate true CAR agonists from cytotoxic substances, the assay is multiplexed with a cell viability assay.
# Tox21 Assay Protocol Summary: A double-stable (hCAR and CYP2B6-2.2kb) transfected cell line, derived from human hepatoma (HepG2) cells, was utilized for the duration of the quantitative high-throughput screens. The HepG2-CYP2B6-hCAR cells were dispensed at 2500 cells/4 uL/well in 1536-well white solid bottom plates using a Multidrop Combi. After the assay plates were incubated at 37 C/5% CO2 for 4 hrs, 23 nL of compounds at 15 concentrations (from 5-48 columns) or positive control (from 1 to 4 columns) were transferred to the assay plates using a Pintool station. One uL of PK11195 (final concentration = 0.75 uM) was added, using a Flying Reagent Dispenser, inside each well. After a 23 hr incubation period at 37 C/5% CO2, 1 uL of CellTiter-Fluor reagent was added into each well of the assay plates using a Flying Reagent Dispenser. The fluorescence intensity in the plates was then measured using a ViewLux plate reader.
# % is set by controls: 0 for no effect and ±100 for the full control effect; potency is the fitted concentration of half-maximal effect.
SMILES,Potency,"viability change, negative = cytotoxic"
O=C(O)CCCOc1ccc(Cl)cc1Cl,inactive,–
CCC(C)Cl (stereo not given),–,4.72% (inactive)
CC(C)CCON=O,–,3.85% (inactive)
CCOP(=S)(OCC)Oc1ccc(S(C)=O)cc1 (stereo not given),–,0.194% (inactive)
CCOP(=S)(OCC)SCSc1cc(Cl)ccc1Cl,–,3.41% (inactive)
SCc1ccccc1,–,3.82% (inactive)
C[N+](C)(C)CCOC(=O)C(O)(c1ccccc1)c1ccccc1,–,-1.26% [at 42.5 µM] (inactive)
NC(=O)CF,–,3.81% (inactive)
CCNC(=O)NC(=O)/C(C#N)=N/OC,–,7.41% (inactive)
CN1C(=O)CN=C(c2ccccc2)c2cc([N+](=O)[O-])ccc21,–,-0.0765% [at 42.5 µM] (inactive)
CCCCC1C(=O)NC(=O)N(C2CCCCC2)C1=O (stereo not given),–,-3.78% [at 42.5 µM] (inactive)
CC(Oc1cccc(Cl)c1)C(=O)O (stereo not given),–,-0.717% (inactive)
COc1cc(CC#N)cc(OC)c1OC,–,3.82% [at 42.5 µM] (inactive)
COC1=CC(=O)O[C@@H](/C=C/c2ccc3c(c2)OCO3)C1,–,-2.37% (inactive)
Cc1ccc2c(C)cccc2c1,–,2.8% (inactive)
CN(C)N,–,1.66% (inactive)
CC(C)[C@@H](C(=O)O[C@@H](C#N)c1cccc(Oc2ccccc2)c1)c1ccc(Cl)cc1,inactive,–
OC[P+](CO)(CO)CO,inactive,–
COC(=O)Cc1ccccc1,–,7.21% (inactive)
CCCN(CCC)c1c([N+](=O)[O-])cc(C(C)C)cc1[N+](=O)[O-],inactive,–

SMILES,Potency,"viability change, negative = cytotoxic"
Nc1cc(Cl)cc(C(=O)O)c1Cl,inactive,–
CCCCC(CC)COC(=O)c1c(Br)c(Br)c(Br)c(Br)c1C(=O)OCC(CC)CCCC (stereo not given),–,1.86% [at 42.5 µM] (inactive)
Nc1c(Br)cc(Br)c2c1C(=O)c1ccccc1C2=O,–,-15% [at 19 µM] (inactive)
Oc1cccc(Cl)c1,–,-4.81% (inactive)
Nc1ccccc1C(=O)OCCc1ccccc1,inactive,–
CCCN(CCC)C(=O)Cc1c(-c2ccc(Cl)cc2)nc2ccc(Cl)cn12,–,-15.6% [at 42.5 µM] (inactive)
CC(C)(c1ccccc1)c1cc(-n2nc3ccccc3n2)c(O)c(C(C)(C)c2ccccc2)c1,–,1.08% [at 42.5 µM] (inactive)
CCc1cnc(C2=NC(C)(C(C)C)C(=O)N2)c(C(=O)O)c1 (stereo not given),inactive,–
CN(C)C(=O)Nc1cccc(OC(=O)NC(C)(C)C)c1,–,-1.53% (inactive)
NC(=S)c1c(Cl)cccc1Cl,–,-0.163% (inactive)
CN1C[C@H](C(=O)N[C@]2(C)O[C@@]3(O)[C@@H]4CCCN4C(=O)[C@H](Cc4ccccc4)N3C2=O)C=C2c3cccc4[nH]cc(c34)C[C@H]21,–,-22.1% [at 42.5 µM] (inactive)
O=C([O-])c1ccccn1.O=C([O-])c1ccccn1.O=C([O-])c1ccccn1.[Cr+3],–,0.335% (inactive)
CC[N+]1(C)CCCC(OC(=O)C(O)(c2ccccc2)c2ccccc2)C1 (stereo not given),–,3.17% [at 42.5 µM] (inactive)
CCOC(C(=O)OCCN(C)C)(c1ccccc1)c1ccccc1,–,-2.02% [at 42.5 µM] (inactive)
CCOC(=O)C1OC1(C)c1ccccc1 (stereo not given),inactive,–
NP(N)(=O)NC(=O)c1ccc(F)cc1,–,-2.98% [at 42.5 µM] (inactive)
C[CH2][Hg][S]c1ccccc1C(=O)O,19.3 µM (active) and 11.9 µM (active),–
O=C(O)C(Cl)(Cl)Br,–,0.295% (inactive)
CCCC(C)(COC(N)=O)COC(=O)NC(C)C (stereo not given),inactive,–
C[C@H](N)[C@H](O)c1ccc(O)c(O)c1,–,-17.8% [at 42.5 µM] (inactive)
